Assay results reported in PubChem BioAssay (NCATS).
Records with an inconclusive call do not appear. Calls of active or inactive are those of the source. The call rests on the fitted dose curve; in most records, active means well fitted inhibition curve with a large enough effect; inconclusive means small, poorly fitted or top-dose-only effect; inactive means flat fitted curve, though single readings scatter.

molecular target: Lysine-specific demethylase 5B (Homo sapiens) (UniProt Q9UGL1); assay: Optimization screen for KDM5B Histone Demethylases FDH coupled qHTS against the LOPAC library (AID 1347166); conditions: KDM5B demethylation, FDH-coupled NADH fluorescence (FDH is formaldehyde dehydrogenase); series mostly up to 57.5 µM
How it was run: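 KDM5BDeltaAP (200nM final) in 50mM HEPES pH 7.5, 0.01% Tween-20 was preincubated with compound for 10 min at room temperature. A substrate mix of 12.5uM H3K4Me3, 25uM a-ketoglutarate, ascorbate, Fe2+, NAD+ and formaldehyde dehydrogenase was then added. NADH fluorescence (340/450 nm) was read initially and after 30 min.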

Sequence of Lysine-specific demethylase 5B (Homo sapiens) (Q9UGL1 whole entry, looked up): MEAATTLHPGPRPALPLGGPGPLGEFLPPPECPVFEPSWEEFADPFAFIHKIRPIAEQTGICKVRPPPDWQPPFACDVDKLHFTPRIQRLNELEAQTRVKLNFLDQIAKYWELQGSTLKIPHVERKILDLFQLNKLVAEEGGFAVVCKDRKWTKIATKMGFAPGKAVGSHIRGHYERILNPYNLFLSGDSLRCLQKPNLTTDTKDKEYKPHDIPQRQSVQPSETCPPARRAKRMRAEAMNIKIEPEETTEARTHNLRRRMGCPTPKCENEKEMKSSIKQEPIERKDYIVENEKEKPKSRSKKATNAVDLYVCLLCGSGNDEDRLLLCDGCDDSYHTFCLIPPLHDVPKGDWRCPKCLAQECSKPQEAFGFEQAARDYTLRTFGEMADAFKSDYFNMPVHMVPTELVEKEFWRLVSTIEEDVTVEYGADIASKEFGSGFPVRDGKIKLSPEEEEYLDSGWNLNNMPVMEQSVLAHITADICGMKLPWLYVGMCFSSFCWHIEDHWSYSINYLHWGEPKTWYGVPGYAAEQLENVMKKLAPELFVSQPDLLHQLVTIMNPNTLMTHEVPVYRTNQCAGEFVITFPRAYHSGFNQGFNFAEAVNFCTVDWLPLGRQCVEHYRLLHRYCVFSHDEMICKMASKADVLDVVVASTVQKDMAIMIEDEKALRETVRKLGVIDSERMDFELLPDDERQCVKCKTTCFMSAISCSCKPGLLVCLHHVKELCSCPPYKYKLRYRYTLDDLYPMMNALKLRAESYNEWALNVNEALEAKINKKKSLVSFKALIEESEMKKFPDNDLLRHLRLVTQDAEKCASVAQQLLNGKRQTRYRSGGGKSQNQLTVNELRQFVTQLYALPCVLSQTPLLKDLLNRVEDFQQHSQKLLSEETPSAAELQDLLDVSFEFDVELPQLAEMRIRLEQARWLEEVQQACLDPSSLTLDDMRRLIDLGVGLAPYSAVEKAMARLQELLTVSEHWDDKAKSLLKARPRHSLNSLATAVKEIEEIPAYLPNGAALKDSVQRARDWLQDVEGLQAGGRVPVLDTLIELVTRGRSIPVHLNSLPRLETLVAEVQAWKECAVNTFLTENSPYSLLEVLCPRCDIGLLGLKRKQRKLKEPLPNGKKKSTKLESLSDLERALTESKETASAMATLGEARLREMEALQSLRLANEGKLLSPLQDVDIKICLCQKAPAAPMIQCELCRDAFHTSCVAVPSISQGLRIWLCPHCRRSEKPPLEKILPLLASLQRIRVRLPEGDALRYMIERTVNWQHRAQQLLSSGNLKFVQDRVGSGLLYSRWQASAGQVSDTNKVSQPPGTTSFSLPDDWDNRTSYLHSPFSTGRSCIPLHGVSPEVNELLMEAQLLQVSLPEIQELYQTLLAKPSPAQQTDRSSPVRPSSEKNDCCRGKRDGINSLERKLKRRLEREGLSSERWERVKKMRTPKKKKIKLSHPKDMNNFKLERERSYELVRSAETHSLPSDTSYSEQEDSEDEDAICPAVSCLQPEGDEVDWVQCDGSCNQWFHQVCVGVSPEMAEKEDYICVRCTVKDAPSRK

| SMILES | outcome |
| --- | --- |
| Cc1ccc(O)c(N=Nc2ccccc2)n1 | inactive |
| CO/N=C(\C(=O)N[C@@H]1C(=O)N2C(C(=O)O)=C(COC(C)=O)CS[C@H]12)c1csc(N)n1 | inactive |
| C[N+](C)(C)CC(=O)[O-] | inactive |
| CC(N)C(=O)OC(C)(C)Cc1ccc(Cl)cc1 (stereo unspecified) | inactive |
| COc1ccc2c(c1)CCC1C2CC[C@@]2(C)C1CC[C@@H]2NCCCCCCN1C(=O)CCC1=O (stereo partly specified) | inactive |
| COc1ccccc1CNCCCCCCNCCCCCCCCNCCCCCCNCc1ccccc1OC | inactive |
| CN(C)c1nc(N)c(C(=O)N=C(N)N)nc1Cl | inactive |
| CC12C(=O)OC(=O)C1(C)C1CCC2O1 (stereo unspecified) | inactive |
| O=C(O)[C@@H]1C[C@@H](C(=O)O)N1 | inactive |
| OC[C@H]1O[C@@H](n2cnc3c(NC4CCCC4)ncnc32)[C@H](O)[C@@H]1O | inactive |
| O=C(O)CCCC[C@@H]1CCSS1 | inactive |
| CN(C)c1ccc(/C=C2\C(=O)Nc3ccccc32)cc1 | inactive |
| O=C(O)c1cc([N+](=O)[O-])ccc1NCCCc1ccccc1 | inactive |
| CN(C)C(N)=NCCC[C@H](N)C(=O)O | inactive |
| Cc1nc2sccn2c(=O)c1CCN1CCC(=C(c2ccccc2)c2ccc(F)cc2)CC1 | inactive |
| COc1ccc(NC(=O)/C=C/c2ccc(Cl)cc2)cc1 | inactive |
| CN1CCc2cc(NC(=O)Nc3cccnc3)ccc21 | inactive |
| CCCCCCCCCCCCCCCCCC(=O)OC(CC(=O)O)C[N+](C)(C)C (stereo unspecified) | inactive |

| SMILES | outcome |
| --- | --- |
| C[N+]1(C)C2CC(OC(=O)[C@H](CO)c3ccccc3)CC1C1OC12 (stereo partly specified) | inactive |
| C=CC(N)CCC(=O)O (stereo unspecified) | inactive |
| O=C1O/C(=C/Br)CCC1c1cccc2ccccc12 (stereo unspecified) | inactive |
| CCCCN1CCC(n2c(=O)[nH]c3ccccc32)CC1 | inactive |
| Fc1cccc(/C=N/N=C/c2cccc(F)c2)c1 | inactive |
| OC[C@H]1O[C@@H](n2cnc3c(Nc4ccccc4)ncnc32)[C@H](O)[C@@H]1O | inactive |
| CC1(C)CCC=[N+]1[O-] | inactive |
| O=C(Nc1ccccc1)c1cc([N+](=O)[O-])ccc1Cl | inactive |
| CC(C)CC(NP(=O)(O)O[C@@H]1O[C@@H](C)[C@H](O)[C@@H](O)[C@H]1O)C(=O)NC(Cc1c[nH]c2ccccc12)C(=O)O (stereo partly specified) | inactive |
| NC(=S)c1ccc[n+]([C@@H]2O[C@@H](COP(=O)([O-])OP(=O)(O)OC[C@H]3O[C@@H](n4cnc5c(N)ncnc54)[C@H](OP(=O)(O)O)[C@@H]3O)C(O)C2O)c1 (stereo partly specified) | inactive |
| Cn1cc(C2=C(c3ccc(Cl)cc3Cl)C(=O)NC2=O)c2ccccc21 | inactive |
| N[C@@H](CC(=O)O)C(=O)O | inactive |
| CC(COc1ccc(/C=C/c2ccccc2)cc1)[N+](C)(C)C (stereo unspecified) | inactive |
| Cc1ccc(C(=O)O[C@H](C(=O)O)[C@@H](OC(=O)c2ccc(C)cc2)C(=O)O)cc1 (tested in a mixture with another compound) | inactive |
| CN(C)CCCO[C@@H]1[C@H]2OC(C)(C)O[C@H]2O[C@@H]1[C@H](O)CO | inactive |
| COc1cc2c(CCNC(C)=O)c[nH]c2cc1Cl | inactive |
| NCCCCC(=O)O | inactive |
| Nc1nc(Nc2ccccc2)nc2c1ncn2[C@@H]1O[C@H](CO)[C@@H](O)[C@H]1O | inactive |
